# The whole screen tested about 350,000 compounds, of which about 31,000 (8.9%) were called active. A call without a number means that no potency is given here. Another 15% or so got no clear call; they are omitted. Calls follow the shape of the dose curve; as a rule, active = well fitted inhibition curve with a large enough effect; inconclusive = small, poorly fitted or top-dose-only effect; inactive = no such curve, though single readings can be large or run the other way. Only a selection was taken, and actives are over-represented in it overall.
# Target: Histone-lysine N-methyltransferase EHMT2 (Homo sapiens) (UniProt Q96KQ7)
# Assay: qHTS Assay for Inhibitors of Histone Lysine Methyltransferase G9a; also: nearly all actives have a fitted effect of over 75% in size
# Conditions: G9a H3K9 monomethylation, AlphaScreen, 2 h; series mostly up to 59 µM
# In short: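 Chemiluminescent proximity detection of H3K9 monomethylation, read after 10 min bead incubation in the dark. Reaction: 20 nM G9a, 500 nM biotin-H3K9 peptide, 20 uM SAM cofactor, 2 h, room temperature, following 15 min enzyme-compound preincubation.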
# Potency is read from the fitted curve at half-maximal effect.
# Chain of Histone-lysine N-methyltransferase EHMT2 (Homo sapiens) (Q96KQ7 913-1193 limits assumed): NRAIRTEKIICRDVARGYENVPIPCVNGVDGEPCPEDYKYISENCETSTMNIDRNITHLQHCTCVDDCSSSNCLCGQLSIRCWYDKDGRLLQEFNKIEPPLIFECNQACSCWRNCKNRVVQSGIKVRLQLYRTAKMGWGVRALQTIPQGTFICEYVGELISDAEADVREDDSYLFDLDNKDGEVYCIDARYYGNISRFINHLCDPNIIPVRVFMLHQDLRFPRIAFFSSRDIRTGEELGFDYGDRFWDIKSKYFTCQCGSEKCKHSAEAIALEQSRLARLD
SMILES,Potency,"activity, negative = inhibition"
O=C(Nc1ccc(C2CC2(Cl)Cl)cc1)c1cccc([N+](=O)[O-])c1 (centres undefined),inactive,–
COc1ccc(-c2nc3scc(CCNS(=O)(=O)c4cc(F)ccc4OC)n3n2)cc1OC,inactive,–
CCN1CCN(c2cc3nc(C)n(Cc4ccccc4)c(=O)c3cc2NC(=O)c2ccccc2F)CC1,35.5 µM (active),–
CCN(C(=O)COC(=O)CCOc1cccc(C)c1)c1c(N)n(Cc2ccccc2)c(=O)[nH]c1=O,inactive,–
O=C(NCCCN1CCOCC1)c1cc(-c2ccc(Cl)cc2)on1,inactive,–
O=C(CSc1nnc(COc2ccc(Cl)cc2)n1Cc1ccco1)N1CCNC1=O,–,-16.3% [at 0.501 µM] (inactive)
COc1ccccc1-c1noc(-c2ccc(NCc3ccccc3)c([N+](=O)[O-])c2)n1,inactive,–
COc1ccc(NC(=O)CN(C)C(=O)c2cccc(S(=O)(=O)N3CCN(c4ccccc4)CC3)c2)cc1,–,-46.2% [at 102 µM] (inactive)
CCC(=O)N1CCc2cc(CNC(=O)Nc3ccccc3Cl)ccc21,inactive,–
Cc1nc2sc(C(c3ccco3)N3CCOCC3)c(O)n2n1 (centres undefined),11.2 µM (active),–
Cc1ccc(NC(=S)NCc2ccccc2Cl)c(C)c1,inactive,–
CCN(CC)S(=O)(=O)c1ccc(Cl)c(C(=O)NC(C)C(c2cccs2)N2CCCC2)c1 (centres undefined),inactive,–
CCOCCCNC(=O)c1cn(CC)c2ccc(S(=O)(=O)N3CCc4ccccc4C3)cc2c1=O,inactive,–
N#C/C(=C\N1CCOCC1)S(=O)(=O)c1ccc(Cl)cc1,inactive,–
Cc1nn(CC(=O)NC2CCCCC2)c(=O)c2cccn12,inactive,–
CCN(C(=O)COc1ccc(C(=O)c2ccccc2)cc1)c1ccccc1,inactive,–
O=C1NC(c2ccncc2)Nc2sc3c(c21)CCCC3 (centres undefined),28.2 µM (active),–
CCOc1ccccc1NC(=O)Cn1c(=O)n(-c2cccc(C)c2)c(=O)c2c1c1cc(OC)ccc1n2C,inactive,–
Cc1ccccc1NC(=O)COc1cccc2c1CCNC2=O,–,2.09% [at 102 µM] (inactive)
O=C(Cc1ccc(S(=O)(=O)N2CCOCC2)s1)NCCOc1ccccc1F,–,-25.9% [at 12.7 µM] (inactive)
CC1CCCN(C(=O)CN2C(=O)c3ccccc3S2(=O)=O)C1 (centres undefined),–,6.05% [at 2.33 µM] (inactive)
Cc1ccc(CN2CC(C(=O)N3CCN(S(=O)(=O)c4ccccc4)CC3)CC2=O)cc1 (centres undefined),inactive,–
CCc1nn(CC(=O)Nc2cc(C)cc(C)c2)c(=O)c2cc3sccc3n12,inactive,–
CCOC(=O)c1ccc(NC(=O)Cn2cc(S(=O)(=O)Cc3ccccc3F)c3ccccc32)cc1,inactive,–

SMILES,Potency,"activity, negative = inhibition"
C#CCOCCOCCOCCNc1nc(N2CCN(C(=O)[C@H](C(C)C)n3cc(CCO)nn3)CC2)nc(N2CCN(C(=O)[C@H]([C@@H](C)CC)n3cc(CCCN=C(N)N)nn3)CC2)n1,39.8 µM (active),–
CCOc1ccc(NC(=O)C2CC(=O)N=C(N)S2)cc1 (centres undefined),inactive,–
O=C(O)/C=C/c1ccc(S(=O)(=O)N2CCCCCC2)cc1,inactive,–
O=C(CSCc1c(Cl)cccc1Cl)NN1C(=O)c2ccccc2C1=O,–,-11.1% [at 2.33 µM] (inactive)
CCOc1ccc(C(O)Cn2c(=N)n(CCN3CCCCC3)c3ccccc32)cc1 (centres undefined),50.1 µM (active),–
CCN(CC)CC(=O)c1c[nH]c2ccc(OC)cc12,inactive,–
Cc1ccc(Nc2nc(CSc3nnc(-c4ccncc4)n3-c3ccccc3C)cs2)cc1,44.7 µM (active),–
O=C(Nc1cccc(C(F)(F)F)c1)c1cnccn1,inactive,–
COc1ccc(-c2nc3sc(CCNC(=O)C(C)(C)C)c(C)n3n2)cc1,inactive,–
CCc1ccc(OCC2c3cc(OC)c(OC)cc3CCN2C(C)=O)cc1 (centres undefined),inactive,–
Cc1onc(-c2c(F)cccc2Cl)c1C(=O)N(C)CC(=O)Nc1cccc(F)c1,inactive,–
CCOC(=O)c1c(NC(=S)Nc2ccccc2C)sc2c1CCC2,inactive,–
CCOc1ccccc1NC(=O)CN1CCCN(Cc2cccc(Cl)c2)S1(=O)=O,inactive,–
CN(C(=O)c1ccc2c(c1)N(Cc1cccc(Cl)c1)C(=O)c1ccccc1S2=O)C1CCCCC1 (centres undefined),inactive,–
C[C@H](NC(=O)[C@@H]1Cc2ccccc2CN1C(=O)OC(C)(C)C)C(=O)NC1CCCC1,inactive,–
Cc1cccc(NC(=O)c2nc[nH]c2C(=O)NCC(=O)OCc2ccccc2)c1,inactive,–
COc1ccc(-n2cc(-c3ccccc3)c3c(=S)nc[nH]c32)cc1,–,20.3% [at 102 µM] (inactive)
Cc1ccccc1S(=O)(=O)N1[C@@H](c2cccc(Cl)c2)C(C(=O)O)=CC[C@H]1c1ccc(Cl)cc1,–,-5.32% [at 2.33 µM] (inactive)
CCN1C(=O)/C(=c2\s/c(=C3\Sc4ccccc4N3C)c(=O)n2C)N(C)C1=S,–,-35.3% [at 102 µM] (inactive)
Cc1cc(C(C)(C)C)cc(C)c1N,inactive,–
Cc1oc2ncnc(N3CCCCC3)c2c1C(=O)N1CCN(c2cccc(Cl)c2)CC1,inactive,–
Cc1nc2ccc(C(=O)N/N=C/c3ccc(O)cc3)cc2[nH]1,79.4 µM (active),–
COc1cc(NC(=O)c2nn(-c3ccc(C)cc3)c(=O)c3c2c2ccccc2n3C)cc(OC)c1OC,inactive,–
CCn1c(COc2ccc(OC)cc2)nnc1SCC(=O)Nc1cc(OC)ccc1OC,–,7.11% [at 12.7 µM] (inactive)

SMILES,Potency,"activity, negative = inhibition"
CCCCC(CC(C)O)c1n[nH]c(=S)n1-c1ccccc1 (centres undefined),5.01 µM (active),–
CCc1nnc(SCc2nc(-c3cccc(C)c3)oc2C)c2cc3sc(C)cc3n12,inactive,–
CCNC(=S)N1CCN(C(=O)c2ccco2)CC1,inactive,–
O=C1Nc2c(Br)cc(Br)cc2C1(O)N1CCOCC1 (centres undefined),–,5.27% [at 12.7 µM] (inactive)
CCCCc1ccc(NC(=S)N2CCCC(CO)C2)cc1 (centres undefined),inactive,–
CCCCn1c(N)c(N(CCOC)C(=O)CSCC(=O)Nc2cccc(C)c2)c(=O)[nH]c1=O,inactive,–
CCOc1ccc(C(=O)Nc2ccc3nc4c(c(Nc5ccccc5OC)c3c2)CCCC4)cc1,inactive,–
CCCCNC(=O)N(O)C1N(/N=C/c2ccccc2O)C(=S)SC1(C)C (centres undefined),inactive,–
Cc1ccc(CNC(=O)CCc2c(C)nn(-c3ccc(N4CCCC4)nn3)c2C)cc1,inactive,–
CC(=O)Cn1cnc2c(cnn2-c2ccccc2)c1=O,inactive,–
O=C(Nc1ccc(-c2csc(Nc3cccc(C(F)(F)F)c3)n2)cc1)c1cccc(C(F)(F)F)c1,–,-6.74% [at 12.7 µM] (inactive)
O=[N+]([O-])c1ccccc1OCCCCN1CCCCC1,inactive,–
O=C(NC(Cc1ccccc1)C(=O)N1CCCC(C(F)(F)F)C1)c1ccccc1 (centres undefined),–,-2.41% [at 102 µM] (inactive)
Cc1ccc(-c2csc(NC(=O)C3=COCCO3)n2)cc1C,56.2 µM (active),–
CSc1ncccc1C(=O)Nc1nc2ccc(F)cc2s1,inactive,–
O=C(CN1C(=O)CCn2nc(-c3ccccc3)cc21)NCc1ccccc1,inactive,–
O=C(COC(=O)c1ncc(Cl)c(Cl)c1Cl)NC1CCS(=O)(=O)C1 (centres undefined),–,3.15% [at 12.7 µM] (inactive)
COc1ccc(CNc2ccc3c(c2)CCC3)cc1OC,39.8 µM (active),–
COc1ccc(CCNC(=O)CCCn2c(=O)c3ccccc3n(Cc3ccc(F)cc3Cl)c2=O)cc1OC,inactive,–
COc1ccccc1C(=O)NCCC(=O)NC1=NCCS1,–,43% [at 12.7 µM] (inactive)
COCCN(C(=O)COC(=O)Cc1cccc(OC)c1)c1c(N)n(Cc2ccccc2)c(=O)[nH]c1=O,–,-40.6% [at 102 µM] (inactive)
CN(C)CCN(C(=O)C1CCCCC1)c1nc2cc3c(cc2s1)OCO3,70.8 µM (active),–
COc1ccc2c(c1)C(C)=CC(C)(C)N2C(=O)CNCc1ccc2c(c1)OCO2,28.2 µM (active),–
Cc1ccc(C(c2sc3nc(C)nn3c2O)N2CCN(c3ccccc3)CC2)cc1 (centres undefined),–,15.6% [at 12.7 µM] (inactive)

SMILES,Potency,"activity, negative = inhibition"
O=C1CC(c2ccccc2)=NN1c1ccc([N+](=O)[O-])cc1,39.8 µM (active),–
O=C(NCCc1ccccc1)c1cnc2sc(N3CCCC3)nn2c1=O,inactive,–
Cc1nnc2sc(-c3ccco3)nn12,inactive,–
CCOC(=O)CCc1c(C)c2ccc(OCc3nn[nH]n3)c(C)c2oc1=O,50.1 µM (active),–
CC(=O)NC(Cc1c[nH]c2ccccc12)C(=O)NCCc1ccccc1 (centres undefined),inactive,–
Cc1ccc(Cl)c(OCC(=O)NN2CCN(C)CC2)c1,–,7.88% [at 102 µM] (inactive)
O=C(/C=C\NCC(=O)c1ccccc1)c1ccccc1,6.31 µM (active),–
C[N+](C)(C)CCNC(=O)c1c(O)c2c([nH]c1=O)CCCC2,10 µM (active),–
CCC(=O)N1c2ccccc2CC1C(=O)N1CCN(c2ccccc2)CC1 (centres undefined),inactive,–
Fc1ccccc1N=C1Nc2cccc3cccc1c23,inactive,–
O=C(c1ccc(OC2CCN(Cc3ccccn3)CC2)cc1)N1CCCCCC1,inactive,–
Cc1ccc(N2C(=O)CC(N3CCSCC3)C2=O)c(C)c1 (centres undefined),inactive,–
CN1C(=O)/C(=C/c2ccco2)SC1=Nc1cccc(C(=O)O)c1,28.2 µM (active),–
Cc1ccc2nc(-c3ccncc3)cc(C(=O)Nc3ccc4c(c3)OCCO4)c2c1,inactive,–
COc1ccc(C(=O)c2c3ccc([N+](=O)[O-])cc3[n+]([O-])n2CCCN)cc1,–,-22.2% [at 2.33 µM] (inactive)
CN(CC(=O)NCc1ccncc1)S(=O)(=O)c1ccc(Br)cc1,inactive,–
COc1cc(/C=N\Nc2nc(-c3cccs3)c(NC(C)=O)s2)ccc1O,11.2 µM (active),–
CCOC(=O)c1ccc2c(c1)N(Cc1cccc(OC)c1)C(=O)c1ccccc1S2(=O)=O,inactive,–
COc1ccc(-c2cc(C(=O)N3CCN(Cc4ccc5c(c4)OCO5)CC3)on2)cc1OC,inactive,–
O=C(O)CCn1c(Cc2ccccc2)nc2ccccc21,–,13.2% [at 102 µM] (inactive)
CCOc1cc(-c2cc(-c3ccc(NC(C)=O)cc3)nc(N)c2C#N)ccc1O,inactive,–
COc1ccc(/C=N/NS(=O)(=O)c2ccc(NC(C)=O)cc2)cc1,inactive,–

# From PubChem BioAssay AID504332 (National Center for Advancing Translational Sciences (NCATS), 2011)
